Reference: PubChem BioAssay
The source made the active and inactive calls. Unless noted, how the calls were made is not given here.

Experiments:
[1] = compounds binding Alexa647 anti-His antibody – biochemical, small-molecule microarray, 635 nm fluorescence, artefact control for SMM control protein annotation, primary screen (AID 1128); settings: higher = more signal;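 further: score merges feature fluorescence with signal-to-noise for each printed compound spot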
[2] = test system: Human papillomavirus type 1a E7 protein (residues 1-88); assay: HPV1a E7 small-molecule binders, primary screen, biochemical, small-molecule microarray, residues 1-88, 635 nm (AID 1129); settings: small-molecule microarray binding, fluorescence 635 nm; higher = more signal
[3] = molecular target: Focal adhesion kinase 1 (Homo sapiens) (UniProt Q05397); assay: PTK2 protein binding on printed compound slides – biochemical, small-molecule microarray, 635/667 nm fluorescence, BSA, DTT, primary screen (AID 1130); settings: 635 nm fluorescence, higher = more signal;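 further: composite of spot emission at 667 nm and signal to noise over triplicate slides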
[4] = test system: Fibrinogen (Alexa647-labelled); assay: Alexa647-fibrinogen binding to printed small molecules – biochemical, small-molecule microarray, 635/667 nm fluorescence, artefact control for SMM control-protein annotation, profiling panel (AID 1131); settings: fibrinogen-A647 binding fluorescence, higher = more signal;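 further: z-score merges 667 nm fluorescence with per-spot signal-to-noise over triplicate slides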
[5] = molecular target: Follistatin (Homo sapiens) (UniProt P19883); assay: FST protein binding to printed compounds – biochemical, small-molecule microarray, 635/667 nm fluorescence, primary screen (AID 1132); settings: 635 nm fluorescence, higher = more signal
[6] = molecular target: Fibroblast growth factor 2 (Homo sapiens) (UniProt P09038); assay: basic fibroblast growth factor binding to printed compounds – biochemical, small-molecule microarray, 635/667 nm fluorescence, primary screen (AID 1133); settings: FGF2, fluorescence 635/667, higher = more signal
[7] = JC-1 mitochondrial potential readout, lung cancer cells – cell-based, A549, JC-1 fluorescence, basal, 24 h, 100 nL, profiling panel (AID 1138); settings: higher = more signal;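 further: A549 lung adenocarcinoma cells under basal conditions with no added stimulus; test concentration not given here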
[8] = test system: Lefty1; assay: Lefty1 protein binding to printed compounds – biochemical, small-molecule microarray, 635/667 nm fluorescence, primary screen (AID 1139); settings: fluorescence 635/667, higher = more signal
[9] = test system: wheat germ agglutinin (Triticum aestivum), Alexa647-labelled; assay: Alexa647-WGA lectin binding to printed small molecules – biochemical, small-molecule microarray, 635/667 nm fluorescence, artefact control for SMM control-protein annotation, profiling panel (AID 1140); settings: WGA-A647 binding, 635 nm fluorescence, higher = more signal;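 further: score merges 667 nm feature emission with signal to noise over triplicate slides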
[10] = molecular target: Luciferin 4-monooxygenase (Photinus pyralis) (UniProt P08659); assay: inhibition of purified Photinus pyralis luciferase – biochemical, luminescence, purified enzyme, 2006 set, primary screen (AID 1141); settings: purified firefly luciferase, SteadyGlo luminescence, 30 min; higher = more signal, called active from +8 up or from −8 down;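 further: cell-free assay with purified firefly luciferase at 100 ng per well in PBS; test concentration not given here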
[11] = test system: Wnt5a (protein binding on small-molecule microarray); assay: small molecules binding Wnt5a protein – biophysical, small-molecule microarray, 635/667 nm fluorescence, primary screen (AID 1142); settings: 635 nm fluorescence, higher = more signal;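 further: fluorescence read at 667 nm with signal to noise per printed feature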
[12] = ATP-based viability of Huh7 replicon cells – cell-based, CellTiter-Glo luminescence, basal, 48 h, cytotoxicity control for HCV replication inhibitor project, primary screen (AID 1143); settings: higher = more signal, called active from +8 up or from −8 down;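 further: Huh7 hepatoma cells carrying a hepatitis C replication reporter with no stimulus; test concentration not given here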
[13] = Pseudomonas biofilm growth suppression – PAO1 strain, BacTiter-Glo luminescence, LB-PBS, primary screen (AID 1144); settings: P. aeruginosa PAO1 biofilm, 12 h, higher = more signal
[14] = basal CRE-LacZ reporter activity in PC12 – cell-based, unstimulated, primary screen (AID 1145); settings: no forskolin, luminescence, 4.5 h, higher = more signal, called active from +8 up or from −8 down
[15] = forskolin-driven CRE-LacZ activity in PC12 – cell-based, CRE-LacZ reporter, forskolin-stimulated, primary screen (AID 1146); settings: luminescence, 4.5 h, higher = more signal, called active from +8 up or from −8 down;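 further: PC12 cells with 6xCRE LacZ reporter stimulated by forskolin 10 µM; beta-galactosidase reporter signal reflecting CREB driven transcription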
[16] = molecular target: Streptavidin (Streptomyces avidinii) (UniProt P22629); assay: compounds binding control protein streptavidin – biophysical, small-molecule microarray, 635/667 nm fluorescence, artefact control for SMM compound annotation, primary screen (AID 1147); settings: higher = more signal;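 further: signal reflects streptavidin binding to arrayed compounds as a control protein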
[17] = probe aInhba binding on compound microarray – biochemical, small-molecule microarray, 635/667 nm fluorescence, primary screen (AID 1148); settings: higher = more signal;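 further: score merges 667nm spot fluorescence with signal-to-noise for antibody binding to printed compounds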
[18] = molecular target: Torsin-1A (Homo sapiens) (UniProt O14656); assay: TOR1A wild-type binding on microarray – cell lysate, small-molecule microarray, lysate, 635/667 nm, primary screen (AID 1149); settings: COS7 hTOR1A-WT lysate, 635 nm fluorescence, higher = more signal
[19] = molecular target: Torsin-1A (Homo sapiens) (UniProt O14656); assay: torsin A mutant lysate binding on microarrays – cell lysate, small-molecule microarray, COS7 lysate, 635/667 nm fluorescence, primary screen (AID 1150); settings: COS7 hTOR1A mutant lysate, 635 nm fluorescence, higher = more signal;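 further: score pools 667 nm emission and signal to noise measuring lysate protein binding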
[20] = test system: Sonic hedgehog protein (Shh); assay: Sonic hedgehog microarray binding compounds – biochemical, small-molecule microarray, 635/667 nm fluorescence, primary screen (AID 1151); settings: 635 nm fluorescence, higher = more signal;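 further: Shh protein binding to compounds spotted on small-molecule microarray slides; score combines spot fluorescence intensity with signal-to-noise across triplicate slides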

Focal adhesion kinase 1 (Homo sapiens), sequence (Q05397 whole entry, looked up): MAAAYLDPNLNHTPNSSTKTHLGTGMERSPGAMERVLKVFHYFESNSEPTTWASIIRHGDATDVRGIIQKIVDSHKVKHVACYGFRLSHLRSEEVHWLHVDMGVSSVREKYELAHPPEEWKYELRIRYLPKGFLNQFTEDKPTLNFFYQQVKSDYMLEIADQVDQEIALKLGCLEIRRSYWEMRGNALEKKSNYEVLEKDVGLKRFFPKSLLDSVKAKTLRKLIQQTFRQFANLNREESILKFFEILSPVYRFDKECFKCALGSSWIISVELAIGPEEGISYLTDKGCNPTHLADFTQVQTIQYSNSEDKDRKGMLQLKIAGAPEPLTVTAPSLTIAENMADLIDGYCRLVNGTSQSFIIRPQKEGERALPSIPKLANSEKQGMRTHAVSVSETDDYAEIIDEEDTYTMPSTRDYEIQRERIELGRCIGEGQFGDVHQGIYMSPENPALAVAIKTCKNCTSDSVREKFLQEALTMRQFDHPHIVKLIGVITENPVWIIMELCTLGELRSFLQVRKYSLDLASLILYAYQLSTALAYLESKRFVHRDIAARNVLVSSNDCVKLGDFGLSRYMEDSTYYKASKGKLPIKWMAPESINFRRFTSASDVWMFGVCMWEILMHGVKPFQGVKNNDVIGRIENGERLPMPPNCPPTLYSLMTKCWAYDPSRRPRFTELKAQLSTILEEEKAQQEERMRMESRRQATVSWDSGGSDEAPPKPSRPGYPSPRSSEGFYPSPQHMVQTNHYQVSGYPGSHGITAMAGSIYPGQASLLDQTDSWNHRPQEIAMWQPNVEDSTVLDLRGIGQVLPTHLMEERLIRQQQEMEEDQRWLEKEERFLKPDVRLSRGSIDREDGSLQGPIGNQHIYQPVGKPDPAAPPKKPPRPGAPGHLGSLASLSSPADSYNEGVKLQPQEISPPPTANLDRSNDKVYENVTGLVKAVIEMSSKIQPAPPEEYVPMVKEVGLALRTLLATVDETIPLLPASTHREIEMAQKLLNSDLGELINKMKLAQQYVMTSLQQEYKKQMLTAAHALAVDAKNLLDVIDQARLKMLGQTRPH
Streptavidin (Streptomyces avidinii), sequence (P22629 whole entry, looked up): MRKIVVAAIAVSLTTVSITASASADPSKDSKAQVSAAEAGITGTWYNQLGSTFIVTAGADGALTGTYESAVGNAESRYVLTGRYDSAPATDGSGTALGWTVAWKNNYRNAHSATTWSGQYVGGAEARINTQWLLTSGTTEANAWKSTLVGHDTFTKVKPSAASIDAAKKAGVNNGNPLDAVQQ
Torsin-1A (Homo sapiens), sequence (O14656 whole entry, looked up): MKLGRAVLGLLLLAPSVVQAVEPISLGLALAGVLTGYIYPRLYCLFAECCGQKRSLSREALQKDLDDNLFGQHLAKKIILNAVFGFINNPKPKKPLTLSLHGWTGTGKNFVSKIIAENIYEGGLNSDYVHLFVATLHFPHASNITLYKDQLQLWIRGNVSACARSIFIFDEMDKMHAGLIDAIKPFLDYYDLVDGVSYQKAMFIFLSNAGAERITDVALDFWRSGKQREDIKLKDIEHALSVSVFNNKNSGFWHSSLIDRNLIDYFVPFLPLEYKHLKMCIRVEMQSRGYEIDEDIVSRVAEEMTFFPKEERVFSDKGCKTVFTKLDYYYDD
Follistatin (Homo sapiens), sequence (P19883 whole entry, looked up): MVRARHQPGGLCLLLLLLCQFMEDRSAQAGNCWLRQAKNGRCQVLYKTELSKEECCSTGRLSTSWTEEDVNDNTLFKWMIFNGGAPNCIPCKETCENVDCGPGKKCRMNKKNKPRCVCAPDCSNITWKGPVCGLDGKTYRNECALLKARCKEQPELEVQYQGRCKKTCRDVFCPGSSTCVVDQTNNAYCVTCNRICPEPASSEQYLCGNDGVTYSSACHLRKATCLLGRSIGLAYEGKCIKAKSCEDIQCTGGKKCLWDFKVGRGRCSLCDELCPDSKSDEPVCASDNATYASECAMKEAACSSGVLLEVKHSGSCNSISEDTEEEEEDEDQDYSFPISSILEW
Fibroblast growth factor 2 (Homo sapiens), sequence (P09038 whole entry, looked up): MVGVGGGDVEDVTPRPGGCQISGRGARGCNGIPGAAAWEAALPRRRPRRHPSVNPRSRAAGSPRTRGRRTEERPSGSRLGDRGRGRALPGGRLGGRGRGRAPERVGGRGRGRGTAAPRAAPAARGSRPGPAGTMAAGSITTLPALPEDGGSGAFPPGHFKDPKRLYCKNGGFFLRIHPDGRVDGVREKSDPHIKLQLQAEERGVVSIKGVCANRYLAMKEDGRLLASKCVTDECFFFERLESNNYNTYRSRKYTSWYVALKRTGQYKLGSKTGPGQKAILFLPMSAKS
Luciferin 4-monooxygenase (Photinus pyralis), sequence (P08659 whole entry, looked up): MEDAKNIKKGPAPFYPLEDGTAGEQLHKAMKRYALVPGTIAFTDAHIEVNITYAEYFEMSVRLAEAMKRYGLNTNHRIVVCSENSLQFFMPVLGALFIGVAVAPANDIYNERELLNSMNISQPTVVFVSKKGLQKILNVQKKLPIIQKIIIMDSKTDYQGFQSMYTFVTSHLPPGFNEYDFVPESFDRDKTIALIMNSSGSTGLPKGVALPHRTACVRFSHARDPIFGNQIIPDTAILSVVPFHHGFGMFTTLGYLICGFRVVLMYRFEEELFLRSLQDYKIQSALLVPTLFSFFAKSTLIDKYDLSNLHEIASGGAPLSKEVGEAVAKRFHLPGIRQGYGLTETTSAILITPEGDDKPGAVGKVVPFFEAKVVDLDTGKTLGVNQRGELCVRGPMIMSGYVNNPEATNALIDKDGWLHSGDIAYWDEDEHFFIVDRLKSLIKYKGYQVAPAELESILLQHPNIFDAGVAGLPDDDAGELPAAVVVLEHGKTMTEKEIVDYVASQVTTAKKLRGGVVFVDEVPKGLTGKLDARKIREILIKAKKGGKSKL

Row | Compound | composite z-score [1] | composite z-score [2] | composite z-score [3] | composite z-score [4] | composite z-score [5] | composite z-score [6] | z-score [7] | composite z-score [8] | composite z-score [9] | z-score [10] | composite z-score [11] | z-score [12] | z-score [13] | z-score [14] | z-score [15] | composite z-score [16] | composite z-score [17] | composite z-score [18] | composite z-score [19] | composite z-score [20]
1 | Cc1ccc(F)cc1S(=O)(=O)N[C@@H]1CCN(Cc2ccc(CC(C)C)cc2)C1 | -0.016 | -0.381 | 0.132 | 0.129 | 0.111 | -0.367 | -0.391 | 0.163 | 0.0831 | 0.886 (inactive) | -0.524 | -4.94 (inactive) | -0.158 (inactive) | -0.683 (inactive) | 0.673 (inactive) | -0.758 | -0.231 | 0.492 | -0.859 | 0.15
2 | CC(C)NC(=O)[C@@H]1c2ccccc2C(=O)N(CC23CC4CC(CC(C4)C2)C3)[C@H]1c1ccc(CO)cc1 | 0.526 | 1.23 | 0.417 | 0.973 | 1.35 | 0.615 | 0.689 | 0.822 | 0.298 | 0.892 (inactive) | 0.0678 | -4.06 (inactive) | -2.1 (inactive) | -0.0259 (inactive) | -0.607 (inactive) | 0.969 | 0.0569 | 0.508 | 0.561 | 1.54
3 | COc1ccc(O[C@@H]2[C@H](O)CO[C@H]2C=CC#Cc2ccccc2)cc1 | 1.1 | -0.253 | -0.267 | 0.73 | 0.356 | 0.341 | -0.0963 | 0.407 | 0.535 | -0.391 (inactive) | -0.02 | 0.163 (inactive) | 0.995 (inactive) | 0.201 (inactive) | 0.415 (inactive) | -0.31 | -0.0762 | 0.23 | 0.286 | 0.332
4 | CO[C@@H]1COC(=O)CC=C[C@@H](C)[C@@H]2C=C[C@H](O)[C@@H](COC(=O)CCC[C@H]1C)O2 | 1.59 | -0.442 | -0.382 | -0.478 | 1.06 | 1.3 | -0.992 | 1.08 | -0.0297 | 0.732 (inactive) | 0.0796 | -0.493 (inactive) | 0.0169 (inactive) | -2.36 (inactive) | -1.91 (inactive) | 1.35 | -0.118 | 0.858 | 1.6 | 1.55
5 | COC(=O)[C@@]1(Cc2ccc(OC)cc2)[C@H]2c3cc(C(=O)N4CCCC4)n(Cc4cc(F)c(F)c(F)c4)c3C[C@H]2CN1C(=O)c1ccccc1 | 2.21 | 1.26 | 0.59 | 1.02 | 1.19 | -0.149 | 0.649 | -0.551 | 1.31 | 1.95 (inactive) | 2.29 | -3.23 (inactive) | 0.112 (inactive) | 0.0041 (inactive) | 0.589 (inactive) | 2.6 | 1.87 | 0.188 | 0.538 | -0.241
6 | COC(=O)C1(C)C=C2C(=C(c3ccccc3)C(=O)C2C)CN1 (stereo not given) | 1.57 | 0.0147 | 0.0183 | 0.494 | -0.882 | -0.253 | -0.353 | -1.5 | 0.264 | 1.89 (inactive) | 0.0106 | -0.266 (inactive) | -0.426 (inactive) | 0.593 (inactive) | -0.0287 (inactive) | -0.153 | 0.12 | -0.366 | -0.367 | -0.593
7 | CCc1cc2c(nc1CC)CCN(CCC(C)=NOC[C@@H](O)COCc1ccco1)C2 | 1.31 | -0.952 | -0.439 | -0.19 | 1.47 | 1.53 | 1.69 | 1.53 | 0.182 | -0.85 (inactive) | 0.391 | -0.112 (inactive) | 0.132 (inactive) | 2.16 (inactive) | 0.785 (inactive) | 0.536 | 0.149 | 3.95 | 3.64 | 2.31
8 | C[C@H](c1ccccc1)N1C(=O)[C@H]2[C@@H]3C(=CC[C@H]2C1=O)C(=O)[C@H]1O[C@H]1[C@H]3O | 1.36 | 0.336 | 0.204 | 0.367 | 0.642 | 0.565 | -0.732 | 0.708 | -0.0651 | -1.47 (inactive) | -0.103 | -7.43 (inactive) | 1.16 (inactive) | 0.699 (inactive) | 4.29 (inactive) | 0.108 | -0.0474 | 0.25 | -0.0342 | 0.469
9 | CO[C@H]([C@@H](C)[C@H](OC)c1ccccc1)[C@H](C)[C@@H](OC)[C@H](C)C(C)=O | 1 | -0.744 | 0.27 | -0.464 | -0.304 | 0.0135 | 1.1 | 0.128 | -0.496 | -1.87 (inactive) | -0.183 | 0.0807 (inactive) | 0.185 (inactive) | -0.98 (inactive) | -0.358 (inactive) | -0.554 | 0.809 | -0.225 | -0.327 | 0.497
10 | O=C1[C@H]2[C@H]3[C@H](O)[C@H](O)CC(=NO[C@@H]4O[C@H](CO)[C@@H](O)[C@H](O)[C@H]4O)[C@H]3CC[C@H]2C(=O)N1C1CCCCC1 | 0.648 | 1.16 | 0.84 | 0.402 | -0.384 | -0.0148 | -0.0288 | 0.625 | 0.183 | 0.23 (inactive) | -0.0314 | 0.582 (inactive) | 0.423 (inactive) | -0.0175 (inactive) | 0.234 (inactive) | -0.534 | -0.0313 | 1.03 | 0.843 | 0.61
